Shown are actives, neighbours in structure and some others; about 1.2% of the full set was active somewhere.
N-glyco inh = N-linked glycosylation inhibition; D54 ERlucT glycosylation luciferase reporter, 24 h; percent of 100 nM tunicamycin response; reporter increase, % at 12.5 µM; actives 0.23% (n = 360,000); AID 588692;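 active = mean luciferase reporter signal, scaled so untreated is 0 and the glycosylation-blocking control 100, at or above a set limit in every replicate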;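 also: luciferase carries N-glycosylation sites so blocking glycosylation raises the light; 0% = median of neutral control wells and 100% = median of 100 nM tunicamycin wells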
RAD54 branch = blocks human RAD54 Holliday junction branch migration | FAM/BHQ fluorescence | inhibition, % at 10.4 µM | actives 0.14% (n = 360,000) | AID 602329;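 active = mean normalized replicate activity at least 40 and at least half of replicates scoring 40 or more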;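 also: 0% = median of neutral control wells and 100% = median of positive control wells; inhibitors cause a drop in the FAM fluorescence signal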
Target sequence (Q92698 whole entry, looked up): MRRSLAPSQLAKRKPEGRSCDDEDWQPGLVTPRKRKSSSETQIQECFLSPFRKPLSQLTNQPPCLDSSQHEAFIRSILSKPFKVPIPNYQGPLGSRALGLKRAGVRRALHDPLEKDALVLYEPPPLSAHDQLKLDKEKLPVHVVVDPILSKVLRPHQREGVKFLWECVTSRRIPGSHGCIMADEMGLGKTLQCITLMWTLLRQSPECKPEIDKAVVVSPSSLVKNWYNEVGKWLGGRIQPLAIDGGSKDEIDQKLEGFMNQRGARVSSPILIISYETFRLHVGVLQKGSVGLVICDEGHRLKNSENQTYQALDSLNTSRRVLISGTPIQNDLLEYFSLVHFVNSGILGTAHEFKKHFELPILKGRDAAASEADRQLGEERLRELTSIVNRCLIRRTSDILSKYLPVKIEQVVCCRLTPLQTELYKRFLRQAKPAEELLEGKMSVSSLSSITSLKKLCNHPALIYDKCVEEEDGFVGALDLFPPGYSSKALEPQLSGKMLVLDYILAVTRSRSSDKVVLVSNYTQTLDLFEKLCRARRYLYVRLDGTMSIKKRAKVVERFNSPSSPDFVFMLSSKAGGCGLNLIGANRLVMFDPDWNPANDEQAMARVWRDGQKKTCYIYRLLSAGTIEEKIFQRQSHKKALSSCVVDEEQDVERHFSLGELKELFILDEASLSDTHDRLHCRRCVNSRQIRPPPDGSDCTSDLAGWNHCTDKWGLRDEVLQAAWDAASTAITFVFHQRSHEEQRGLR
RAD52 anneal inh = inhibitors of human RAD52 DNA annealing | recombinant RAD52 DNA annealing, FRET fluorescence | inhibition, % at 18.7 µM | actives 0.46% (n = 360,000) | AID 651710;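 active = every replicate showing at least 50% inhibition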
NSD2 inh = inhibitors of human histone methyltransferase NSD2 | O96028 | NSD2 peptide methylation, AlphaScreen, 120 min | inhibition, % at 12.5 µM | actives 0.54% (n = 310,000) | AID 743445; in the data active = inhibition above about 50%
CASP6 VEID inh = caspase-6 (human) enzyme inhibition; P55212; inhibition, % at 12.5 µM; purified caspase-6, Z-VEID-R110 cleavage fluorescence; actives 0.53% (n = 350,000); AID 686996;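 active = mean inhibition across replicates at least about 35%, with every replicate also reaching that limit, limit read from the data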;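 also: 0% = median of neutral control wells and 100% = no fluorescence left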
Alpha artifact = counter-screen for NSD2 inhibitors: AlphaScreen artifacts | AC35, µM (titrated, usually from 10 µM), for inactives: top-dose activity change, negative = signal loss | shares compounds with NSD2 inh | AID 1053174 | AlphaScreen artifact counterscreen, preloaded methylated H4 peptide | actives 9.4% (n = 1,500); call rule not given here
Starred values were filed as active, the others as inactive; i = inactive; u = inconclusive; x = no result shown.

SMILES	N-glyco inh	RAD54 branch	RAD52 anneal inh	NSD2 inh	CASP6 VEID inh	Alpha artifact
COc1ccc(NC(=O)N[C@H]2CC[C@H](CC(=O)NC3CCCCC3)O[C@H]2CO)cc1	x	-4	1	x	-2	x
CCn1c(-c2cc3c(C(F)(F)F)nn(C)c3s2)n[nH]c1=S	4	-3	x	52*	x	-6%
Cc1cccc(OCC(=O)Nc2ncn[nH]2)c1C	0	-3	-4	98*	-1	-6%
O=C(N/N=C1\C/C(=N\NC(=O)c2ccncc2)c2ccccc21)c1ccncc1	2	6	-31	108*	90*	-2%
CCOc1ccc(NC(=O)CSc2nnc(C34CC5CC(CC(C5)C3)C4)n2C)cc1	0	1	x	69*	x	-2%
O=C(COC(=O)c1ccc([N+](=O)[O-])s1)Nc1ncc(C(F)(F)F)cc1Cl	-1	-13	x	75*	x	0%
CC1=NN(c2ccc(C(=O)O)c(N)c2)C(=O)C1	1	x	-10	130*	26	-6%
CO[C@H]1CN(C)C(=O)c2cc(NC(=O)C3CCCC3)ccc2OC[C@@H](C)N(CC2CC2)C[C@H]1C	x	7	-3	x	7	x
Cc1ccc2cccc(OCc3ccc(Br)cc3)c2n1	-3	-11	6	51*	1	-6%
Cc1[nH][nH]c(=O)c1C(c1ccc(-c2ccc(F)cc2)o1)c1c(C)[nH][nH]c1=O	18	x	-6	156*	x	0%
O=C(C[C@H]1CC[C@@H]2[C@H](COC[C@@H](O)CN2C(=O)Nc2ccc(F)cc2)O1)NCCCN1CCOCC1	x	-5	21	x	5	x
CCOC(=O)C1=CN(c2cccc(F)c2)C=C(C(=O)OCC)C1c1cc(OC)c(O)c([N+](=O)[O-])c1	-5	1	x	57*	x	-16%
Cc1ccc(NC(=S)N2CCC(NC(=O)c3cccc(F)c3)CC2)cc1	1	0	-6	89*	0	2%
COc1cc(/C=N/N=C2/C(=O)Nc3ccccc32)cc(OC)c1O	4	x	x	67*	x	-14%
CCOC(=O)c1c(N)n(CCOC(=O)c2cccs2)c2nc3ccccc3nc12	3	4	x	x	x	x
CO[C@H]1CN(C)C(=O)c2ccc(NS(=O)(=O)C3CCCCC3)cc2OC[C@H](C)NC[C@@H]1C	x	x	3	x	1	x
COc1ccc(NC(=O)Nc2ccc3c(c2)[C@@H]2C[C@@H](CC(=O)NCc4ccccn4)O[C@H](CO)[C@@H]2O3)cc1	x	-8	-4	x	0	x
COc1cccc(CN2CCC(Oc3ccc(C(=O)N4CCCCC4)cc3)CC2)c1O	0	5	0	58*	4	-4%
O=C(NCCc1ccccc1)c1ccc(-c2ccc(F)c(F)c2)c2ccoc12	-1	-4	-2	-1	-1	x
Cc1ccc2nc(N3C(=O)C(O)=C(C(=O)c4ccco4)C3c3cccs3)sc2c1 (stereo not given)	-4	x	x	2	x	x
CO[C@H]1CN(C)C(=O)c2cc(NC(=O)C3CC3)ccc2OC[C@@H](C)N(CC2CC2)C[C@H]1C	x	5	0	x	5	x
COCCn1c(-c2ccc(OC)cc2)nc2ccccc21	1	x	x	15	x	x
Cn1c(=O)[nH]c(=O)c2c1nc(N/N=C/c1ccncc1)n2Cc1ccc(F)cc1	19	u	-1	62*	0	-2%
O=C(O)c1cccc(-n2cccc2/C=N/O)c1	2	14	x	52*	x	-10%
N#CC(C#N)=Cc1cccn1-c1ccc(C(=O)O)cc1	1	x	-21	100*	71*	-8%
SMILES	N-glyco inh	RAD54 branch	RAD52 anneal inh	NSD2 inh	CASP6 VEID inh	Alpha artifact
C[C@@H]1CN([C@@H](C)CO)C(=O)c2cccc(NC(=O)C3CCCCC3)c2O[C@H]1CN(C)S(=O)(=O)c1ccccc1	x	-1	14	x	1	x
COc1ccc(C(=O)Cc2nnc(C)s2)cc1	-2	x	x	69*	x	2%
CN1CCN(C(=O)C[C@@H]2CC[C@@H]3[C@H](COC[C@@H](O)CN3CC3CC3)O2)CC1	x	7	-10	x	-116	x
CCOC(=O)c1sc2nc(N3CCOCC3)c3c(c2c1N)CC(C)(C)N(C)C3	-2	-4	x	-1	x	x
COc1ccc(C(=O)OCC(=O)Nc2c(C)n(C)n(-c3ccccc3)c2=O)cc1	4	-9	-14	51*	-3	-2%
C[C@H]1CN([C@@H](C)CO)C(=O)Cc2cc(NS(C)(=O)=O)ccc2O[C@H]1CN(C)C(=O)Nc1ccc2c(c1)OCO2	x	7	x	x	x	x
CCN(CC)C(=O)C1CCCN(Cc2ccc(OC)c(C)c2C)C1 (stereo not given)	3	0	6	53*	0	-5%
N#C[C@@H]1[C@@H](c2ccc(-c3cccc(F)c3)cc2)[C@@H](CO)N1C(=O)NC1CCCCC1	x	x	-109	x	1	x
CCC(=O)Nc1ccc2c(c1)C(=O)N(C)C[C@@H](OC)[C@@H](C)CN(CC1CCOCC1)[C@H](C)CO2	x	6	x	x	x	x
COc1cc(C(=O)N=c2sccn2C)c([N+](=O)[O-])cc1OC	2	4	-13	0	1	x
C=CCn1c(N)c(C(=O)NCC2CCCO2)c2nc3ccccc3nc21 (stereo not given)	2	14	x	99*	x	12%
CCC(=O)N1CC(=O)N2[C@H](CO)[C@H](c3ccc(-c4ccncc4)cc3)[C@@H]2C1	x	x	4	x	-1	x
N#Cc1c(SCC(=O)Nc2nncs2)sc2c(O)cc(=O)[nH]c12	3	-6	-27	111*	84*	-10%
COc1ccc(C)cc1S(=O)(=O)Nc1ccccc1C	0	-7	x	69*	x	1%
COCC(=O)Nc1ccc2c(c1)[C@@H]1C[C@@H](CC(=O)O)O[C@H](CO)[C@@H]1O2	x	x	9	x	2	x
Cc1c(F)cccc1NC(=O)CCCCCC1NC(=O)NC1C (stereo not given)	3	3	-8	x	-5	x
CN1CCCCc2c1nc1ccccc1c2N (tested in a mixture with another compound)	-1	12	x	83*	x	1%
COc1ccc2c3c([nH]c2c1)[C@H](CO)N(C(=O)Nc1ccccc1F)CC31CCN(C(=O)C2CC2)CC1	x	x	10	x	10	x
CCc1cc(OCCN2C(=O)NC(C)(C)C2=O)ccc1Cl	-2	-10	x	72*	x	-3%
Cc1ccc(S(=O)(=O)N2CCOCC2)cc1NC(=O)CSc1ccccn1	0	-6	-36	52*	0	-2%
CNCc1ccccc1Sc1ccc(OC)c(OC)c1	-4	-11	x	56*	x	-5%
O=c1cc(OCc2ccccc2)cc[nH]1	3	-5	-4	82*	4	1%
N#Cc1c(N)n(-c2ccc(C(=O)O)cc2)c2nc3ccccc3nc12	7	-8	-98	74*	7	-6%
COCCCNc1nc2cc(OC)c(OC)cc2c2nc(-c3ccccc3)nn12	0	39	-2	-1	-2	x
CN1CCN(C(=O)C[C@H]2C=C[C@@H](NC(=O)c3ccc4c(c3)OCO4)[C@@H](CO)O2)CC1	x	x	12	x	0	x
O=C(C1CCOCC1)N1CC(=O)N2[C@H](CO)[C@H](c3ccc(C#CC4CCCC4)cc3)[C@@H]2C1	x	x	-4	x	2	x
Cn1c(C(=O)NCCCN2CCN(c3ccccc3F)CC2)cc2c(=O)n(C)c3ccccc3c21	8	-13	-2	x	-3	x

Assay outcomes (PubChem)
